# Compounds with a hit are over-represented: about 4.7% of the library has one in this group of screens.
# TRHR enhancer-1 = allosteric enhancers of human TRH receptor | P34981 | TRHR cells, fluo-8 calcium fluorescence, EC20 TRH enhancement | enhancement, % at 2 µM | 360,000 tested, 0.66% active; in the data active = enhancement above about 30%; also: 0% is about no effect
# Target sequence (P34981 whole entry, looked up): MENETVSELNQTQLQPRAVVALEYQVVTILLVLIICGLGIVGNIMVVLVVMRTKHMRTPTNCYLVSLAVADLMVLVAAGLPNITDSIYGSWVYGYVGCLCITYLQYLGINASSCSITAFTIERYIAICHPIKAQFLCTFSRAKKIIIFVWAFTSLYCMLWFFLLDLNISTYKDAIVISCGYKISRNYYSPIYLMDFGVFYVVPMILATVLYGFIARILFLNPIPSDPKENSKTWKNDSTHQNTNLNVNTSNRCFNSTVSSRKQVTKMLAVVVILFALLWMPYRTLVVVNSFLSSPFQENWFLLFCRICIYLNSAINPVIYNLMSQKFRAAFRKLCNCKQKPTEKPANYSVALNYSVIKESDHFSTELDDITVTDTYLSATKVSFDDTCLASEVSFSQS
#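 TRHR-expressing cells loaded with fluo-8 calcium dye were read kinetically (ex 480/em 530) during compound addition, then stimulated with an EC20 of TRH (10 nM final). Enhancement of the Gq-mediated intracellular calcium response was scored.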
# D1 antagonist = antagonists of human D1 dopamine receptor; P21728; AID 504652; HEK293 TREx D1 cells, calcium flux, dopamine EC80; hits give low values; activity change, negative = inhibition, % at 10 µM; 360,000 tested, 3.2% active; in the data active = activity change below about -30%; also: % is scaled to controls: 0 for no effect and ±100 for the full control effect
#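 After overnight tetracycline induction at 30 C, force-coupled D1 HEK293 cells took up a no-wash calcium dye at room temperature. Compounds were added and monitored 180 s, and the response to EC80 dopamine was then recorded.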
# D1 potentiator = potentiators of human D1 dopamine receptor | P21728 | HEK293 TREx D1 cells, calcium flux, dopamine EC20 potentiation | potentiation, % at 10 µM | 360,000 tested, 0.036% active | AID 504651; in the data active = potentiation above about 30%; also: 0% is about no effect
# D1 agonist = agonists of human D1 dopamine receptor; P21728; HEK293 T-REx D1 cells, calcium flux, agonist mode; activation, % at 2 µM; 360,000 tested, 1% active; also: 0% is about no effect
#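 Tetracycline-induced HEK293 TREx D1 cells, force-coupled to calcium signalling, were dye-loaded with a no-wash calcium kit. Compound was pin-added after a 10 s baseline. Fluorescence was read kinetically at 1 cycle/s for 180 s, with calcium rises flagged as agonism.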
# TRHR agonist-1 = agonists of human TRH receptor; P34981; activation, % at 2 µM; 360,000 tested, 0.18% active; TRHR cells, calcium flux fluo-8, FDSS agonist mode; AID 493084; also: 0% is about no effect
#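 Read-out: compound-evoked intracellular calcium rise in TRHR cells, fluo-8 dye, kinetic FDSS fluorescence at 1 s/cycle following a 10-cycle baseline. Cells cultured overnight before dye loading (30 min–1.5 h, RT).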
# TRHR enhancer-2 = human TRH receptor allosteric enhancement confirmation; shares compounds with TRHR enhancer-1; TRH receptor cell assay, enhancer confirmation qHTS; activity change, negative = inhibition, % at 46.1 µM; 970 tested, under 10 active; active = well fitted curve in the direction sought with a large enough effect; inconclusive = small, poorly fitted or top-dose-only effect, or another doubt; inactive = no such curve, though single readings can be large; an effect the other way counts as inactive or inconclusive;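 also: compound effect scored on response to added TRH at EC20 of 10 nM; 0% is about no effect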
# TRHR agonist-2 = human TRH receptor agonism confirmation | TRHR-expressing cells, agonist activation read-out | 970 tested, 8% active | shares compounds with TRHR enhancer-1 | Potency, µM (top dose mostly 46.1 µM), for inactives: at the top dose activation, actives largely listed as activators; active = well fitted curve in the direction sought with a large enough effect; inconclusive = small, poorly fitted or top-dose-only effect, or another doubt; inactive = no such curve, though single readings can be large; an effect the other way counts as inactive or inconclusive; also: potency is read from the fitted curve at half-maximal effect; 0% is about no effect; nearly all actives have a fitted effect of over 75% in size
# Numbers without * were called inactive; ? = inconclusive; nt = no result shown. Rule as the data show it, unless noted: active = activation above about 30%; inactive = the rest.
SMILES,TRHR enhancer-1,D1 antagonist,D1 potentiator,D1 agonist,TRHR agonist-1,TRHR enhancer-2,TRHR agonist-2
O=S(=O)(Nc1cnc2ccccc2c1)N1CCCCCC1,48*,13,-6,4,1,2,4%
CC(=O)Nc1ccc(N/C(N)=N/c2nc(C)cc(C)n2)cc1,-12,-1,-5,1,0,nt,nt
O=C(Cc1nnc(CNC(=O)c2ccccc2)s1)Nc1ccc(C(F)(F)F)cc1Cl,-4,4,-1,0,0,nt,nt
Cc1ccc(C(=O)NCc2nnc(SCC(=O)NC(C)c3ccccc3)n2C)cc1 (stereo not drawn),43*,1,-1,2,-1,7,-1%
CC(=O)c1ccc(OCc2cc(C(=O)N3CCC[C@H]3CO)no2)cc1,0,-25,-3,3,0,nt,nt
CCOc1cc(/C=C2\COc3ccccc3C2=O)cc(Br)c1OCC(=O)N(C)C,-9,10,0,6,0,nt,nt
COc1cc(/C=C(\C#N)c2nc3ccccc3n2C)cc(OC)c1O,17,1,-4,64*,119*,-1,18µM*
COc1ccc(S(=O)(=O)N2CCN(c3ccc4nnc(-c5ccccc5)n4n3)CC2)cc1,48*,-4,0,1,0,4,-1%
O=C(Nc1ccccc1C(=O)O)c1cc(S(=O)(=O)N2CCOCC2)c(Br)s1,45*,10,6,7,-1,4,-1%
Cc1cc(N2CCN(S(=O)(=O)c3ccc(Br)cc3)CC2)n2ncnc2n1,-3,-18,-2,2,0,nt,nt
C/C(=N/NC(=O)C1CCCC1)c1ccc(NC(=O)C(F)(F)F)cc1,1,-10,-6,0,0,nt,nt
Cc1ccc(CCNC(=O)C2CCCN(S(=O)(=O)c3c(C)nn(C)c3C)C2)cc1 (stereo not drawn),3,-6,nt,0,0,nt,nt
CCc1ccc(C(=O)NCC2COc3ccccc3O2)o1 (stereo not drawn),60*,1,1,5,0,-8,1%
Fc1cccc(NC(=S)NC2CCCCCCC2)c1,12,-18,-10,19,3,nt,nt
Cc1ccc(-c2csc3ncnc(N4CCN(Cc5ccccc5)CC4)c23)cc1,54*,6,-5,2,0,-3,-1%
O=C1/C(=C/c2cccc([N+](=O)[O-])c2)Oc2cc(O)ccc21,-3,-30,-1,20,10,nt,nt
CSc1nc(C)c(Oc2ccccc2)c(=O)n1C,0,-71*,-12,-4,-1,nt,nt
CN(C)c1ccc(/C=N/NC(=O)Cn2nnc3ccccc32)cc1,2,7,0,1,29,?,1%
Cc1cc(C)c(C(=O)N2CCCC(Nc3ccc(C)c(C)c3)C2)o1 (stereo not drawn),2,2,-9,1,-2,nt,nt
CCOC(=O)C1CCN(C(=O)Cn2c(=O)oc3cc(S(=O)(=O)N4CCCC4)ccc32)CC1,-4,-13,-4,2,0,nt,nt
CCn1c2ccccc2c2nnc(N3CCN(c4ccc(OC)cc4)CC3)nc21,-5,2,0,-1,0,nt,nt
COc1ccc(CCNc2oc(-c3ccccc3OC)nc2C#N)cc1OC,43*,13,4,3,1,?,0%
CC(=O)c1cc(NC(=O)c2ccc(C)cc2)c(=O)oc1/C=C/N(C)C,-1,15,0,34*,29,4,21µM*
CCCNC(=O)C1CC(=O)N(c2ccc(OCc3ccc(Cl)cc3)cc2)C1 (stereo not drawn),-3,-7,1,12,0,nt,nt
Cc1ccc(SCc2c(C(=O)N/N=C/c3ccccc3)nnn2-c2nonc2N)cc1,-12,-10,-13,3,1,nt,nt
SMILES,TRHR enhancer-1,D1 antagonist,D1 potentiator,D1 agonist,TRHR agonist-1,TRHR enhancer-2,TRHR agonist-2
COc1ccccc1Nc1nc(-c2cccs2)cs1,44*,-24,-6,1,1,-5,5%
CCC(=O)N1CCc2cc(S(=O)(=O)CCC(=O)Nc3ccc(OC)c(OC)c3)ccc21,6,10,4,4,-1,nt,nt
COc1ccc(C(=O)Nc2nnc(C)s2)cc1,3,4,4,-1,-1,nt,nt
COc1ccc(CCNC(=O)CN2CCOc3ccccc32)cc1OC,58*,-18,0,-4,0,1,0%
CCOCCCNC(=O)C(c1ccc(Cl)cc1)N(Cc1cccs1)C(=O)c1ccc(NC(C)=O)cc1 (stereo not drawn),0,8,-1,8,0,nt,nt
Cc1cc(C)nc(-n2nc(C)c3c2NC(=O)CC3c2cccc(O)c2)n1 (stereo not drawn),-5,8,1,2,0,nt,nt
O=C(CSc1nnc(-c2ccccc2)c(-c2ccccc2)n1)NCc1ccco1,61*,8,-3,0,0,-13,2%
O=[N+]([O-])c1ccc(-c2nn(-c3ccccc3)cc2/C=N/n2c(-c3ccncc3)n[nH]c2=S)cc1,5,-10,2,0,0,nt,nt
COc1ccc2c(C)c(C(=O)N3CCN(Cc4ccccc4)CC3)oc2c1,70*,-4,0,2,0,?,0%
Nc1ccc(C(=O)OCC(=O)NC(=O)c2ccccc2)cc1[N+](=O)[O-],55*,-2,3,8,4,-5,6%
CCN(CC)c1ccc(/C=C2\CCC(/C=N/NC(=O)c3ccc(=O)n(C)c3)=C2N2CCOCC2)cc1,11,13,7,74*,36*,9,?
O=C(CSc1ccc(-c2cccnc2)nn1)N1CCCc2ccccc21,41*,9,-4,-2,0,-7,0%
O=C(CCc1nnc2ccc(NCc3ccc(F)cc3)nn12)NC1CCCC1,-3,-16,-9,3,1,nt,nt
N#Cc1cc(-c2ccccc2)nc(NN)n1,48*,-12,-3,3,0,-16,-1%
COc1ccccc1C(=O)N/C(=C\c1cn(S(=O)(=O)N(C)C)c2ccccc12)C(=O)NCCCn1ccnc1,-3,20,-1,-1,-2,nt,nt
O=Cc1ccc(OCc2ccc3c(c2)OCO3)cc1,-1,-15,8,4,26,-5,2%
COc1ccc2nc3ccccc3nc2c1,49*,-14,4,-1,1,-1,2%
CCOC(=O)c1cc(CC)sc1NC(=O)COC(=O)c1ccccn1,3,12,5,4,36*,6,1%
CCc1noc(C)c1C(=O)N1CCN(S(=O)(=O)c2ccc(Br)cc2Cl)CC1,2,-13,-4,6,0,nt,nt
CCOC(=O)/C(C#N)=C\c1ccc(O)c(OC)c1,0,-26,-3,2,1,nt,nt

# From PubChem
